From the supplement of paper PMC6992640
± gives the standard deviation of the averaged measurements.

Legend:
Test in all cases: cell viability (% of vehicle); higher = less cytotoxic
HCI01 [1] = cells of a triple-negative basal-like breast cancer xenograft; settings: 1 µM; 72 h
UCD52 [2] = cells of a triple-negative basal-like breast cancer xenograft; settings: 1 µM; 72 h
WHIM2 [3] = cells of a triple-negative basal-like breast cancer xenograft; settings: 1 µM; 72 h
WHIM30 [4] = cells of a triple-negative basal-like breast cancer xenograft; settings: 1 µM; 72 h
HCI01 [5] = settings: 10 µM; 72 h
HCI03 = cells of an ER-positive luminal breast cancer xenograft; settings: 10 µM; 72 h
HCI09 = cells of a triple-negative luminal androgen receptor type breast cancer xenograft; settings: 10 µM; 72 h
HCI11 = cells of an ER-positive luminal breast cancer xenograft; settings: 10 µM; 72 h
HCI13 = cells of an ER-positive luminal breast cancer xenograft; settings: 10 µM; 72 h
HCI16 = cells of a triple-negative basal-like breast cancer xenograft; settings: 10 µM; 72 h
UCD52 [6] = settings: 10 µM; 72 h
WHIM2 [7] = settings: 10 µM; 72 h
WHIM30 [8] = settings: 10 µM; 72 h

| SMILES | cell viability (HCI01 [1]) | cell viability (UCD52 [2]) | cell viability (WHIM2 [3]) | cell viability (WHIM30 [4]) | cell viability (HCI01 [5]) | cell viability (HCI03) | cell viability (HCI09) | cell viability (HCI11) | cell viability (HCI13) | cell viability (HCI16) | cell viability (UCD52 [6]) | cell viability (WHIM2 [7]) | cell viability (WHIM30 [8]) |
| --- | --- | --- | --- | --- | --- | --- | --- | --- | --- | --- | --- | --- | --- |
| CNC(=O)c1cc(Oc2ccc(NC(=O)Nc3ccc(Cl)c(C(F)(F)F)c3)cc2)ccn1 [Sorafenib] | 107 | 67.7 | 92.6 | 78 | 43.2 ± 12 | 89.2 | 25.2 ± 2.9 | 52.4 | 33.2 ± 5.5 | 41.1 | 46 ± 1.8 | 42.7 ± 5.5 | 37 ± 2.4 |
| COc1cccc2c1C(=O)c1c(O)c3c(c(O)c1C2=O)CC(O)(C(=O)CO)CC3OC1CC(N)C(O)C(C)O1.Cl (configuration not stated) [Doxorubicin (Adriamycin) HCl] | 93.6 | 38.7 | 26.8 | 45.9 | 70.4 ± 23 | 196 | 29.7 ± 8.2 | 41.4 |  | 66.1 | 33.1 ± 1.4 | 35.6 ± 6.6 | 77 ± 21 |
| CC(C)C(=O)OCC(=O)[C@@]12O[C@H](C3CCCCC3)O[C@@H]1C[C@H]1[C@@H]3CCC4=CC(=O)C=C[C@]4(C)[C@H]3[C@@H](O)C[C@@]12C [Ciclesonide] | 115 | 127 | 81.6 | 145 | 67.6 ± 23 | 76.3 | 50.6 ± 24 | 90.1 | 48.9 ± 2.2 | 122 | 46.7 ± 24 | 36 ± 1.9 | 100 ± 16 |
| CCOC(=O)c1c(CSc2ccccc2)n(C)c2cc(Br)c(O)c(CN(C)C)c12.Cl [Arbidol HCl] | 86.5 | 78.9 | 82.9 | 92.6 | 82.6 ± 33 | 87.3 | 58.6 ± 4.3 | 114 | 64.4 ± 11 | 92.3 | 35.7 ± 1.1 | 39.3 ± 9.1 | 85.2 ± 6.7 |
| CC1=CC(=O)c2ccccc2C1=O [Menadione] | 98.6 | 94.2 | 105 | 98.2 | 61.6 ± 55 | 51.9 | 31.3 ± 7.9 | 30.5 | 57.3 ± 4.9 | 57.6 | 30.5 ± 2.1 | 44.1 ± 10 | 138 ± 14 |
| CCCCc1oc2ccc(NS(C)(=O)=O)cc2c1C(=O)c1ccc(OCCCN(CCCC)CCCC)cc1 [Dronedarone] | 98.7 | 81.4 | 91.8 | 79.8 | 32.4 ± 2 | 40.7 | 22.2 ± 1.3 | 90.5 | 35.6 ± 0.56 | 32.7 | 29.7 ± 2.9 | 41.3 ± 5.4 | 38.6 ± 2.7 |
| C=C1C(=CC=C2CCCC3(C)C2CCC3C(C)CCCC(C)C)CC(O)CC1O (configuration not stated) [Alfacalcidol] | 72.3 | 59 | 51.8 | 91.3 | 31.7 ± 13 | 124 | 29.8 ± 8.2 | 70.1 | 52.6 ± 8.1 | 106 | 68.1 ± 0.89 | 49.9 ± 8.4 | 97.46 ± 0.87 |
| CC(C)(C)NC(=O)C1CC2CCCCC2CN1CC(O)C(Cc1ccccc1)NC(=O)C(CC(N)=O)NC(=O)c1ccc2ccccc2n1.CS(=O)(=O)O (configuration not stated) [Saquinavir mesylate] | 96.9 | 89.5 | 105 | 99.4 | 101 ± 20 | 104 | 57.7 ± 51 | 95.3 | 38.63 ± 0.17 | 63.8 | 50.4 ± 0.71 | 36.3 ± 2.6 | 103 ± 3.5 |
| CCCCc1oc2ccccc2c1C(=O)c1cc(I)c(OCCN(CC)CC)c(I)c1.Cl [Amiodarone HCl] | 96.6 | 101 | 94.7 | 98.4 | 69.5 ± 16 | 54.7 | 32.8 ± 9.1 | 75 | 36.2 ± 4 | 60 | 40.7 ± 7.3 | 37 ± 6 | 83.1 ± 5.7 |
| CN(C)CC=CC(=O)Nc1cc2c(Nc3ccc(F)c(Cl)c3)ncnc2cc1OC1CCOC1.O=C(O)C=CC(=O)O.O=C(O)C=CC(=O)O (configuration not stated) [Afatinib dimaleate] | 85.2 | 32.7 | 57.8 | 56 | 35.3 ± 3 | 53.8 | 35.2 ± 4.2 | 32.5 | 32.4 ± 2.1 | 30.7 | 40.1 ± 7.4 | 41.1 ± 4.1 | 54.6 ± 7 |
| CCCCCCCCc1ccc(CCC(N)(CO)CO)cc1.Cl [Fingolimod (FTY720)] | 97.7 | 87.9 | 92.2 | 84.3 | 28.9 ± 5.8 | 53.9 | 18.8 ± 3.1 | 33.8 | 52.3 ± 9.9 | 49.1 | 25.6 ± 1.3 | 77.9 ± 3.2 | 82.5 ± 15 |
| COc1ccc(C[C@H](N)C(=O)N[C@@H]2[C@H](O)[C@H](n3cnc4c(N(C)C)ncnc43)O[C@@H]2CO)cc1.Cl.Cl [Puromycin dihydrochloride] | 93.8 | 22.3 | 86.9 | 76.8 | 28.6 ± 2.4 | 58.6 | 26.89 ± 0.082 | 33.4 | 51.1 ± 14 | 52 | 34.5 ± 0.59 | 42 ± 4.2 | 33.3 ± 2.3 |
| CC(C)C1=CC(=C2NNC(=O)N2c2ccc3c(ccn3C)c2)C(=O)C=C1O [Ganetespib (STA-9090)] | 83.9 | 46.6 | 55.2 | 138 | 59.1 ± 28 | 53.9 | 25.3 ± 2 | 36.5 |  | 68.2 | 48.6 ± 9.8 | 95 ± 7.9 | 96.6 ± 1.9 |
